The source of these data is PubChem BioAssay.

Sequence of Focal adhesion kinase 1 (Homo sapiens) (Q05397 whole entry, looked up): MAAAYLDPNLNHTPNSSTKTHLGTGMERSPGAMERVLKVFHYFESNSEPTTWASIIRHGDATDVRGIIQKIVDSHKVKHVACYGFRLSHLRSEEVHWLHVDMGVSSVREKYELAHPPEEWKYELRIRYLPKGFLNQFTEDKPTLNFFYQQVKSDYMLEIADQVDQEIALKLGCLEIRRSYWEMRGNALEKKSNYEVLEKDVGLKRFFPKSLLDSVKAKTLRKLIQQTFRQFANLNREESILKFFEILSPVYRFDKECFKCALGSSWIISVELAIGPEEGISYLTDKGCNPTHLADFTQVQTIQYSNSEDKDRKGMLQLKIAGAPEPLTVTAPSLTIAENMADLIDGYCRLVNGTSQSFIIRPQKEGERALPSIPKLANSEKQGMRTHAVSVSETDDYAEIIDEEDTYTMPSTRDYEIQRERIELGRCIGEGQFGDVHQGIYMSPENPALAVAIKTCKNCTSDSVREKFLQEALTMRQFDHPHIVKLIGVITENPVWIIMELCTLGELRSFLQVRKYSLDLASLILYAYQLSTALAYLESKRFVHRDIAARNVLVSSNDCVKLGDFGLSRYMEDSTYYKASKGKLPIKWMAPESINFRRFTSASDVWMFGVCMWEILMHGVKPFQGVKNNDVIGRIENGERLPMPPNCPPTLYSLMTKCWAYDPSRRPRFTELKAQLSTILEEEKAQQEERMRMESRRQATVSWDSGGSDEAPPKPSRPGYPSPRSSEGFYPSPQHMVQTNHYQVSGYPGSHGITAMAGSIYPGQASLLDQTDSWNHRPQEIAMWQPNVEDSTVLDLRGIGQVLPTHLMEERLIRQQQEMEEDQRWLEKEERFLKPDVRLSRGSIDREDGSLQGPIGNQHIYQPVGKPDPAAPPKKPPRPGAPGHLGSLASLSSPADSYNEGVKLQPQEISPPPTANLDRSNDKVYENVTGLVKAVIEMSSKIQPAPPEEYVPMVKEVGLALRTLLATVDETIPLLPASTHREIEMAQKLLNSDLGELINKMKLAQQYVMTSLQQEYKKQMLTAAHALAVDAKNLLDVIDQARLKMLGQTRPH

One test has as its system Human papillomavirus type 1a E7 protein (residues 1-88). The test can be described thus: HPV1a E7 small-molecule binders, primary screen, biochemical, small-molecule microarray, residues 1-88, 635 nm (AID 1129). The following applies: small-molecule microarray binding, fluorescence 635 nm; higher = more signal.
As to `CC(C)=CCCC(C)=CCON=C1C[C@@H](O)[C@@H](O)[C@@H]2[C@@H]3C(=O)N(C(C)(C)C)C(=O)[C@@H]3CC[C@@H]12`, the composite z-score is 0.494.

Take `Cc1ccc(S(=O)(=O)NC(CCc2ccccc2)CC(=O)C(C)(C)C)cc1` (configuration not stated): the composite z-score came to 0.7.

In turn, `C#CCCCON=C1C[C@@H](O)[C@@H](O)[C@@H]2[C@@H]3C(=O)N(c4ccc(F)cc4F)C(=O)[C@@H]3CC[C@H]12` showed a composite z-score of 1.02.

For `COC(=O)[C@H](C)NC(=O)CCC1CC(OC(=O)NCc2ccc3c(c2)OCO3)CC2(CCCC(COC(=O)NCCc3ccccc3OC)O2)O1` (some centres not stated), the composite z-score came out at 0.638.

The compound `CCCCC#C[C@@H]1C=C[C@H](Oc2ccc(C(=O)OC)cc2)[C@@H](COC(=O)OCC)O1` showed a composite z-score of 0.459.

Compound `CO[C@@H]1C=CCC(=O)N2CCC[C@H]2C(=O)OC[C@@H](C)C(=O)OC[C@H]1C` showed a composite z-score of -0.565.

For the compound `COC(=O)CC=C[C@@H](C)[C@H](OCc1cccc(-c2ccccc2)c1)C1CCCCC1`, the composite z-score was -0.46.

With `O=C1C2=CC[C@H]3C(=O)N(c4cccc(Oc5ccccc5)c4)C(=O)[C@H]3[C@H]2[C@H](O)[C@@H]2O[C@H]12`, the composite z-score turned out to be 0.185.

Turning to `COC(=O)CC=C[C@@H](C)[C@@H](C=NO[C@@H](C)c1cc(-c2c(C)cc(C)cc2C)no1)NS(=O)(=O)c1ccc(C)cc1`, the composite z-score was -0.888.

With `CCOC(=O)[C@H](CC(C)C)NC(=O)CCC1CC(OC(=O)NCCc2ccc(F)cc2)CC2(CCCC(COC(=O)NCC3CCCCC3)O2)O1` (some centres not stated), the composite z-score turned out to be 0.579.

Another test concerns the target Focal adhesion kinase 1 (Homo sapiens) (UniProt Q05397). Briefly: PTK2 protein binding on printed compound slides – biochemical, small-molecule microarray, 635/667 nm fluorescence, BSA, DTT, primary screen (AID 1130).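 Further: composite of spot emission at 667 nm and signal to noise over triplicate slides.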 The conditions noted are these: 635 nm fluorescence, higher = more signal.
On to `CCOC(=O)C1=NO[C@@]2(C=C(Br)C3(OCCCO3)[C@H]3O[C@H]32)C1`, for which the composite z-score was determined as 0.0306.

With `C#CCCCON=C1C[C@@H](O)[C@@H](O)[C@@H]2[C@@H]3C(=O)N(C(C)(C)C)C(=O)[C@@H]3CC[C@H]12`, the composite z-score was -0.0811.

Consider `CO[C@@H]1COC(=O)[C@@H](C)COC(=O)[C@@H](C)NC(=O)CC=C[C@@H]1C`, for which the composite z-score was -0.149.

In turn, `COC(=O)CC=C[C@@H](C)[C@@H](C=NO[C@H](C)c1cn([C@H](CO)Cc2ccccc2)nn1)NS(=O)(=O)c1ccc(C)cc1` registered a composite z-score of 0.608.

Compound `O=C(C=Cc1ccc2c(c1)OCO2)c1ccc(F)cc1` gave a composite z-score of -0.174.

Regarding `CCOC(=O)[C@H](CC(C)C)NC(=O)CCC1CC(OC(=O)NCc2cccc3ccccc23)CC2(CCCC(COC(=O)NCCOC)O2)O1` (some centres not stated), the composite z-score came out at 0.175.

Regarding `C[C@@H]1C=CCC(=O)OC[C@H]2O[C@@H](C=C[C@@H]2O)[C@H](C)C=CCC(=O)OC1`, the composite z-score worked out at 1.7.

Compound `CCOC(=O)[C@H](CC(C)C)NC(=O)CCC1CC(OC(=O)NCc2cccc3ccccc23)CC2(CCCC(COC(=O)NCCCN3CCCC3=O)O2)O1` (some centres not stated) showed a composite z-score of 0.205.

As for `CSCC[C@@H]1NC(=O)CC=C[C@@H](C)COC(=O)[C@@H](C)COC1=O`, the composite z-score was -0.948.

The compound `COc1ccc(O[C@H]2C=C[C@@H](c3ccccc3)O[C@@H]2CON=C(C)CCN2CCc3nc(-c4ccccc4)c(-c4ccccc4)cc3C2)cc1` registered a composite z-score of 0.119.

`C=COC[C@@H]1CN2[C@@H](CC[C@@H](C)[C@@H]2c2ccc(Br)cc2)C(=O)O1` yielded a composite z-score of 0.18.

On to `COC(=O)CC=C[C@@H](C)[C@@H](C=NOCC[C@@H]1C=C[C@H](OC(C)=O)[C@@H](COC(C)=O)O1)NS(=O)(=O)c1ccc(C)cc1`, for which the composite z-score was determined as 0.15.

Take `CCc1cc2c(nc1CC)CCN(CCC(C)=NOC[C@H]1O[C@H](c3ccccc3)C=C[C@@H]1Oc1ccc(OC)cc1)C2`: the composite z-score was -0.0388.

Turning to `CC(C)CON=C1C[C@@H](O)[C@@H](O)[C@@H]2[C@@H]3C(=O)N(C4CCCCC4)C(=O)[C@@H]3CC[C@@H]12`, the composite z-score was 0.955.

`CCN1C(=O)[C@H]2[C@H]3[C@H](O)[C@H](O)CC(=O)[C@@H]3CC[C@H]2C1=O` came in with a composite z-score of -0.049.

The compound `COC(=O)C1=C(C)N(Cc2ccccc2)[C@]23O[C@](C(=O)OC)(C(=O)N2[C@@H]1c1ccccc1)C(C(=O)OC)=C3C(=O)OC` showed a composite z-score of 0.0309.

As for `CC(C)=NO[C@H](C)c1cn([C@H](CO)Cc2ccccc2)nn1`, the composite z-score is 0.548.

In turn, `CON=Cc1ccc(C(=O)N2[C@H](c3ccc(C)cc3)[C@@H](C)CC[C@H]2C(=O)OC)cc1` registered a composite z-score of -0.176.

Regarding `CCN1C(=O)[C@@H]2[C@H]3C(=CC[C@@H]2C1=O)C1(OCCCO1)[C@H]1O[C@H]1[C@H]3O`, the composite z-score was found to be 0.162.

Turning to `O=C(NN=C1C[C@@H](O)[C@@H](O)[C@@H]2[C@@H]3C(=O)N(C[C@@H]4CCCO4)C(=O)[C@@H]3CC[C@@H]12)OCc1ccccc1`, the composite z-score is -0.345.

With `CC(CCN1CCc2nc(-c3ccccc3)c(-c3ccccc3)cc2C1)=NOC[C@@H](O)COCc1ccco1`, the composite z-score was 0.475.

As for `O=C1[C@H]2[C@H]3[C@H](O)[C@H](O)CC(=NO[C@@H]4O[C@H](CO)[C@@H](O)[C@H](O)[C@H]4O)[C@H]3CC[C@H]2C(=O)N1c1cccc(Oc2ccccc2)c1`, the composite z-score came out at 0.199.
